We go through 40 compounds from PubChem BioAssay (Tox21).

Inconclusive results are not listed. A call without a number means that no potency is given here. Calls of active or inactive are those of the source. Calls follow the shape of the full dose curve.

The nature of this assay: p53 small molecule agonists, cell-based qHTS assay: qHTS cell viability counter screen (AID 1963581). Also: nearly all actives have a fitted effect of over 45% in size. The settings on record: p53RE-bla HCT-116 viability, ATP luminescence, 16 h; series mostly up to 66 µM. The source says:
National Center for Advancing Translational Sciences [NCATS]
Division of Preclinical Innovation [DPI]
U.S. Environmental Protection Agency [EPA]
National Institutes of Environmental Health Sciences [NIEHS]
National Toxicology Program [NTP]
U.S. Food and Drug Administration [FDA]
p53, a tumor suppressor protein, is activated following cellular insult, including DNA damage and other cellular stresses. The activation of p53 regulates cell fate by inducing DNA repair, cell cycle arrest, apoptosis, or cellular senescence. The activation of p53, therefore, is a good indicator of DNA damage and other cellular stresses. The CellSensor p53RE-bla HCT-116 cell line (Invitrogen) contains a stably integrated beta-lactamase reporter gene under control of the p53 response elements. The activation of the reporter gene under culture conditions can be detected by fluorescence intensity. This cell line was used to screen the Tox21 compound library in a 1536-well plate format and to identify agonists that activate the p53 signaling pathway. The cytotoxicity of the Tox21 compound library against the p53 RE-bla HCT-116 cell line was tested in parallel by measuring the intra cellular ATP content in the same wells.
Tox21 Assay Protocol Summary:
The p53RE-bla cells were dispensed at 4,000 cells/5 ul/well in 1536-well black wall/clear bottom plates using a Multidrop dispenser. After the assay plates were incubated at a 37 C/5% CO2 incubator for 5 hours, 23 nL of compounds dissolved in DMSO, positive controls or DMSO only was transferred to the assay plate by a pin tool. The plates were incubated at 37 C for 16 hours. After 1 uL of LiveBLAzerTM B/G FRET substrate was added using a Flying Reagent Dispenser, the plates were incubated at room temperature for 2 hours, and fluorescence intensity was measured by an Envision plate reader. For cell viability readout that measures cytotoxicity, 4 ul/well of CellTiter-Glo reagent was added into the assay plates using a Flying Reagent Dispenser. After 30 min incubation at room temperature, the luminescence intensity in the plates was measured using a ViewLux plate reader.
On the technique in general: Quantitative high-throughput screening tests each substance at several concentrations.
For the compound `c1ccc2ccccc2c1`, the Potency result is “inactive”.

As for `CCOC(=O)CC(=O)OCC`, the Potency entry was “inactive”.

On to `Cc1ccc2c(c1)C(=O)OC2=O`, for which the Potency result is “inactive”.

`CC(=O)c1nccs1`: the Potency result is “inactive”.

In the case of `CCOC(=O)c1ccc(O)cc1`, the Potency entry was “inactive”.

Consider `CCCCCCCCCC(=O)OC`, for which the Potency result is “inactive”.

Regarding `O=C(O)CCCCC1CCSS1` (stereo not given), the Potency result is “inactive”.

As for `N[C@@H](Cc1cc(I)c(Oc2ccc(O)c(I)c2)c(I)c1)C(=O)O`, the Potency entry was “inactive”.

As to `CC(C)(C)c1cccc(C(C)(C)C)c1O`, the Potency entry is “inactive”.

As for `c1ccc2n[nH]nc2c1`, the Potency result is “inactive”.

As for `Cc1cccc2ccccc12`, the Potency result is “inactive”.

With `OCCCc1ccccc1`, the Potency entry was “inactive”.

As to `CCCCOC(=O)c1ccc(N)cc1`, the Potency entry was “inactive”.

As for `O=c1[nH]nnc2ccccc12`, the Potency entry was “inactive”.

For `CCCN(CCC)C(=O)SCC`, the Potency entry was “inactive”.

As to `Nc1ccc(S(=O)(=O)Nc2cnc3ccccc3n2)cc1`, the Potency result was “inactive”.

`O=c1c(O)c(-c2ccc(O)c(O)c2)oc2cc(O)cc(O)c12`: the Potency result is “inactive”.

As for `c1ccc2[nH]ccc2c1`, the Potency entry is “inactive”.

`CC1(C)CC(N)CC(C)(CN)C1` (stereo not given): the Potency result is “inactive”.

As for `COc1ccc(C(=O)c2ccccc2)c(O)c1`, the Potency result is “inactive”.

Consider `NNc1ccc(C(=O)O)cc1`, for which the Potency entry is “inactive”.

For the compound `Brc1ccc(Br)c(Br)c1`, the Potency entry was “inactive”.

Turning to `NC(=O)NC1NC(=O)NC1=O` (stereo not given), the Potency entry is “inactive”.

In the case of `O=NO`, the Potency result was “inactive”.

Turning to `O=C(c1ccccc1)c1ccc(O)c(O)c1O`, the Potency entry was “inactive”.

On to `O=c1ccc2ccccc2o1`, for which the Potency entry was “inactive”.

As to `N=C(N)c1ccc(OCCCCCOc2ccc(C(=N)N)cc2)cc1`, the Potency result is “inactive”.

Turning to `C=C(C)C(=O)OCC(CC)(COC(=O)C(=C)C)COC(=O)C(=C)C`, the Potency entry is “inactive”.

In the case of `CCCCC(CC)COC(=O)c1ccc(C(=O)OCC(CC)CCCC)cc1` (stereo not given), the Potency entry was “inactive”.

`CCCCCCCCCCCCCO`: the Potency entry is “inactive”.

For the compound `CCCCCCCCCCCCS`, the Potency entry was “inactive”.

For the compound `C=C(C)OC(C)=O`, the Potency entry is “inactive”.

`CCCCOCCO`: the Potency entry was “inactive”.

`CC(C)(Oc1ccc(Cl)cc1)C(=O)O`: the Potency entry was “inactive”.

As to `O=C(O)C(=O)O`, the Potency result was “inactive”.

Take `CCCC[P+](CCCC)(CCCC)CCCC`: the Potency entry is “inactive”.

In the case of `Cc1ccc2c(n1)Oc1ccc(C(C)C(=O)OCC(=O)N(C)C)cc1C2` (stereo not given), the Potency entry was “inactive”.

As to `O=S1(=O)CCCO1`, the Potency result is “inactive”.

For the compound `CC1(C)O[C@@H]2[C@@H](CO[C@@]3(COS(N)(=O)=O)OC(C)(C)O[C@@H]23)O1`, the Potency result was “inactive”.

`O=C(c1cc(O)c(O)c(O)c1)c1ccc(O)c(O)c1O`: the Potency entry was “inactive”.
